# Laboratory results taken from PubChem BioAssay (NCI).
# This is part of a sample that, as a whole, favours compounds with a hit. Of some 83,000 tested, about 20% had one in any assay.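 Interpretation: 100, growth as untreated; towards 0, rising growth inhibition; 0, no net growth; 0 to -100, cell death. Compounds scoring below 10 were considered active.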 Values without a mark were called inactive. Activity calls are given as the source filed them.
# What was measured:
# Assay in all cases: NCI-60 one-dose screen, 48 h (100 = growth as untreated, 0 = no growth, -100 = all killed)
# Settings in all cases: 10 µM unless noted
# T-47D breast = system: T-47D breast
# BT-549 breast = system: BT-549 breast
# MDA-MB-435 melanoma = system: MDA-MB-435 melanoma
# SW-620 colon = system: SW-620 colon
# MCF7 breast = system: MCF7 breast
# HCT-116 colon = system: HCT-116 colon
# HCC-2998 colon = system: HCC-2998 colon
# KM12 colon = system: KM12 colon
SMILES,growth (T-47D breast),growth (BT-549 breast),growth (MDA-MB-435 melanoma),growth (SW-620 colon),growth (MCF7 breast),growth (HCT-116 colon),growth (HCC-2998 colon),growth (KM12 colon)
C#C[C@]1(O)CC[C@H]2[C@@H]3CC=C4c5nc(Nc6ccccc6[N+](=O)[O-])sc5CC[C@]4(C)[C@H]3CC[C@@]21C,41.3%,34%,66.1%,76%,56.9%,45.7%,61.1%,54.1%
C=C(C)[C@@H]1CC[C@]2(C)[C@H](CC[C@@H]3[C@@H]([C@@](C)(O)CCC=C(C)C)CC[C@]32C)[C@@]1(C)CCC(=O)N1CCN(C)CC1,-42.9% [100 µM] (active),-84% [100 µM] (active),-82.6% [100 µM] (active),-75% [100 µM] (active),-65.9% [100 µM] (active),-85.7% [100 µM] (active),-91.9% [100 µM] (active),-83% [100 µM] (active)
O=C(Nc1cccnc1)c1ccc2ccc3ccc(C(=O)Nc4cccnc4)nc3c2n1,37.2%,34.7%,24.9%,11%,28.9%,4.76% (active),3.41% (active),5.81% (active)
CC1(C)CC(=O)c2c(ccc(C(=O)C[C@@H](N)CO)c2N)O1,29.5%,-4.27% (active),39.5%,7.17% (active),8.5% (active),8.56% (active),-20.4% (active),11%
CCn1cc(-c2[nH]c(=S)ncc2-c2ccc(Cl)cc2)c(-c2ccc(Br)cc2)n1,59.3%,91.2%,85%,103%,84.8%,72.6%,99.5%,94%
C=C(C)[C@@H]1CC[C@]2(C(N)=O)CC[C@]3(C)[C@H](CC[C@@H]4[C@@]5(C)C/C(=C/c6cccnc6)[C@H](O)C(C)(C)[C@@H]5CC[C@]43C)[C@@H]12,16.1% [100 µM],26.6% [100 µM],9% [100 µM] (active),18.8% [100 µM],11.3% [100 µM],7.1% [100 µM] (active),19.5% [100 µM],14.2% [100 µM]
NC(=O)CC1C=CCC1 (stereo unspecified),106%,90.1%,102%,97.3%,92.1%,105%,101%,102%
C[C@@H]1C[C@H]2C(=O)O[C@@H](C)[C@H](NC(=O)[C@H](Cc3cc(F)cc(F)c3)NC(=O)Nc3ccc(C4CC4)cc3F)C(=O)N3CCC[C@H]3C(=O)N3CCCC[C@H]3C(=O)N[C@@H](C)C(=O)N2C1,5.43% (active),-1.76% (active),3.38% (active),27.7%,12.7%,-4.75% (active),-10.3% (active),15.6%
COc1ccc2c(c1)c(-c1noc(C(=O)c3cn(C)c4ncc(Br)cc34)n1)cn2C,49.7%,82.7%,63.1%,43.6%,79.9%,50.3%,92.9%,66.7%
CC1(C)CC[C@]2(C(N)=O)CC[C@]3(C)C(=CC[C@@H]4[C@@]5(C)C/C(=C/c6ccncc6)C(=O)C(C)(C)[C@@H]5CC[C@]43C)[C@@H]2C1,-24.8% [100 µM] (active),-24.9% [100 µM] (active),-56.3% [100 µM] (active),-32.1% [100 µM] (active),-36.6% [100 µM] (active),-22.7% [100 µM] (active),-50.4% [100 µM] (active),-52.3% [100 µM] (active)
O=C1Nc2ccccc2/C1=C/C(=O)c1ccc(N2CCCCC2)cc1,59.9%,90.8%,88.2%,-22.7% (active),68.9%,92.7%,105%,90.5%
C=C1C(=O)O[C@H]2[C@H]1CC/C(COC(=O)NCc1ccc(Cn3c(=O)sn(-c4ccc(Cl)cc4)c3=O)cc1)=C\CC[C@@]1(C)O[C@@H]21,47.5%,66.1%,82.9%,6.67% (active),33.1%,22.1%,107%,–
CCCCCCCCCN(CCCCCCCCC)C(C)C(=O)c1ccc2cc(Br)c3ccccc3c2c1 (stereo unspecified),79.8%,101%,76.5%,67%,97.7%,73.5%,47.7%,81.4%
O=C(C[n+]1ccn(CC(OCc2ccc(Cl)cc2Cl)c2ccc(Cl)cc2Cl)c1)c1ccc(F)cc1 (stereo unspecified),-71.6% (active),-94.9% (active),-92.5% (active),-89.9% (active),-84% (active),-97.1% (active),-94.6% (active),-89.1% (active)
Cc1nn(-c2ccccc2)c(N2CCOCC2)c1-c1nc2ccc([N+](=O)[O-])cc2[nH]1,95.8%,96.8%,96.1%,116%,96.6%,97.8%,133%,103%
CN(C)CCOc1ccc(/C(=C(/CCCl)c2ccccc2)c2ccccc2)cc1,25.6%,46.8%,-7.62% (active),15.8%,3.24% (active),6.56% (active),-41.2% (active),-47.4% (active)
O=C1CN(Cc2ccc(C(=O)NO)cc2)C(=O)[C@@H](Cc2ccccc2)N1,93.2%,101%,100%,102%,96%,97.2%,109%,104%
FC(F)(F)c1ccc2c(c1)Sc1ccccc1N2,77.7%,93.3%,97.1%,100%,95.4%,100%,102%,95%
CCN(CC)CCSC(=O)C(O)(c1ccccc1)C1CCCC1 (stereo unspecified),109%,109%,115%,102%,114%,109%,90.3%,79.4%
CC[C@]12C=CCN3CC[C@@]4(c5ccc(OC)cc5N(C)[C@H]4[C@@](O)(C(=O)OC)[C@@H]1OC(=O)CCC(=O)N[C@H](Cc1c[nH]c4ccccc14)C(=O)OC)[C@@H]32,-29.3% [100 µM] (active),-16.5% [100 µM] (active),-60.6% [100 µM] (active),-50.6% [100 µM] (active),-43.3% [100 µM] (active),3.55% [100 µM] (active),-43.3% [100 µM] (active),-35.1% [100 µM] (active)
CCN(CC)CCCCCCNc1cccc2cc(Br)cnc12,112%,80.8%,31.5%,56.5%,109%,72.2%,88.3%,65.7%
O=c1cc(-c2ccccc2)oc2c(O)c(O)ccc12,68.2%,67.4%,68.8%,58%,60.9%,39%,74.8%,65.3%
Cn1cc(-c2nnc(-c3cn(C)c4ncccc34)o2)c2ccccc21,12.2%,42.4%,-32.8% (active),26.7%,20.2%,23%,65.7%,22.1%
COc1cc2c(O)n(CCCN3CCOCC3)c3c4cnc5cccc(c(=O)c3c2cc1OC)c54,18.6%,57.9%,47.2%,34.9%,14.5%,27.9%,59.2%,46.3%
CCc1ccc(NC(=O)N[C@@H](Cc2cc(F)cc(F)c2)C(=O)N[C@@H]2C(=O)N3C[C@H](O)C[C@H]3C(=O)N3CCOC[C@H]3C(=O)N[C@@H](C)C(=O)N3C[C@H](C)C[C@H]3C(=O)O[C@H]2C)cc1,18.2%,11.3%,21.5%,48.5%,24.1%,13.7%,32.1%,42.7%
CC(C)(C)c1cc(C(=O)Nc2ccccc2C(=O)NCCN)cc(C(C)(C)C)c1,-14.6% (active),99.2%,-73.3% (active),-56.8% (active),-63.1% (active),-94.7% (active),-59.1% (active),-62.2% (active)
Cn1c(=O)c(C#N)c(-c2ccco2)n2c(S(=O)(=O)Cc3ccccc3)nnc12,90.6%,73.7%,83%,99.5%,74.9%,75.8%,102%,93.7%
c1ccc(-c2nc(N3CCCNCC3)c3nc(-c4ccccc4)oc3n2)cc1,46.9%,95.3%,-85.7% (active),-77.1% (active),-66.7% (active),-74.8% (active),-88.7% (active),-74.7% (active)
COC(=O)c1cc2c(=O)[nH]cc3c2c(n1)CCC3,91.9%,108%,119%,103%,94.1%,106%,88.4%,106%
